Screens (PubChem BioAssay)
DRD3 agonist = qHTS of D3 Dopamine Receptor Agonist: qHTS; D(3) dopamine receptor (Homo sapiens), P35462; D3R DiscoveRx beta-arrestin cells, luminescence, 90 min; max activation, %; 410,000 compounds, 0.58% hits; in the data active means max activation above about 30%
Target sequence (P35462 whole entry, looked up): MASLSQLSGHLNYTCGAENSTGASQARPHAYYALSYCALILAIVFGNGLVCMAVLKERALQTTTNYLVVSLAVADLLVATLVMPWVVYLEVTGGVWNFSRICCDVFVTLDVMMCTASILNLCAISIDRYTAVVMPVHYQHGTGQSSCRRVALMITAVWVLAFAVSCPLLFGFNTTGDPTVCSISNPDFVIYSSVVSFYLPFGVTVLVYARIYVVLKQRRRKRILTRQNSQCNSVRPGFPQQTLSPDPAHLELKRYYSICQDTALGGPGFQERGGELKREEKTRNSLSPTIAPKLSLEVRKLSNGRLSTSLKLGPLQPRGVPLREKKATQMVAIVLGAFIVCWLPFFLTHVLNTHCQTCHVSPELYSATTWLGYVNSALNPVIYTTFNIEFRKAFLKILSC
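Cells at 1500/well, incubated overnight, then treated with pinned compounds (dopamine as control) for 90 min at 37 degrees C. DiscoveRx reagent added for 30 - 60 minutes at room temperature; luminescence read.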
D3 antag = qHTS of D3 Dopamine Receptor Antagonist: qHTS | max response, negative = inhibition, % | D(3) dopamine receptor (Homo sapiens), P35462 | D3R cells, DiscoveRx beta-arrestin luminescence, antagonist mode; stronger effect = lower value | 360,000 compounds, 2.5% hits | AID 652054, 2013; in the data active means max response below about -50%; inconclusive means no clear call, values can overlap the other calls
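Cells expressing the human receptor were seeded at 1500 cells/well, incubated overnight at 37 degrees C in 5% CO2, then exposed to library compounds with dopamine controls for 90 minutes at 37 degrees C before luminescent detection.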
GLP1R inv ag = qHTS of GLP-1 Receptor Inverse Agonists (Inhibition Mode); Glucagon-like peptide 1 receptor (Homo sapiens), P43220; HEK293 GLP-1R CRE-luciferase, luminescence, 24 h; GLP-1R form is constitutively active; Potency, µM (titrated, usually from 38.3 µM), actives largely listed as inhibitors; 410,000 compounds, 1.6% hits; further: nearly all actives have a fitted effect of over 55% in size
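HEK293 cells stably co-expressing a cAMP-responsive luciferase reporter and constitutively active GLP-1R were seeded, incubated 12 h, then exposed to compounds for 24 h at 37 C. Luminescence was read 12 min after detection reagent; inverse agonists lower signal.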
GLP-1R agonist = qHTS of GLP-1 Receptor Agonists; Glucagon-like peptide 1 receptor (Homo sapiens), P43220; HEK293 GLP-1R CRE-luciferase, luminescence, 4-6 h; cells express a hypersensitive GLP-1R form; Potency, µM (top dose mostly 45.6 µM), usual class: activators; 380,000 compounds, 0.007% hits; AID 624172, 2012
Numbers stand for hits; - = inactive; ? = inconclusive; . = not tested or not shown; ! = a repeat was not active. A selection: hits, their analogues and other compounds. The true share with any hit is near 4.3%. Unless noted, the call rests on the fitted dose curve; in most records, active means well fitted curve in the direction sought with a large enough effect; inconclusive means small, poorly fitted or top-dose-only effect, or another doubt; inactive means no such curve, though single readings can be large; an effect the other way counts as inactive or inconclusive.

SMILES | DRD3 agonist | D3 antag | GLP1R inv ag | GLP-1R agonist
COc1ccc([N+](=O)[O-])cc1NC(=O)C(C)N1CCCC1 (configuration not stated) | - | -62.3 | - | -
CCCCCN(C(=O)CCC(=O)OCC(=O)N(CC#N)c1ccccc1)c1c(N)n(CCCC)c(=O)[nH]c1=O | - | -54 | - | -
CC1CCN(C(=O)c2ncn(C)c2C(=O)N2CCC(C)CC2)CC1 | - | -51.1 | - | -
OCC1(CCc2ccccc2)CCN(Cc2ccccc2Cl)CC1 | - | ? | ? | -
CN1N=C2c3ccccc3CCCC2C1c1ccc(F)cc1 (configuration not stated) | - | - | 7.1µM | -
COc1ccc(/C=N/NC(=O)Cn2nc([N+](=O)[O-])cc2C)c(OC)c1OC | - | - | - | -
CCc1ccc(C(=O)NNc2ccc(Cl)cc2)cc1 | - | - | 1µM | -
CCOc1ccc2c(c1)-c1c(ssc1=S)C(C)(C)N2C(=O)CSC1=NCCS1 | - | ? | ? | -
Cc1ccc2oc(=O)c3cnn(CC(=O)NCCCOC(C)C)c3c2c1 | - | -84 | - | -
O=C(CSC1=Nc2ccccc2C2CC=NN12)Nc1ccc2c(c1)OCO2 (configuration not stated) | - | -50 | ? | -
O=C(CSc1nnc(Cn2nnc3ccccc32)o1)N(Cc1ccc(F)cc1)c1ccccc1 | - | - | 11µM | -
Cc1ccc(NC(=O)N2CCN(c3ccc(Cl)c(Cl)c3)CC2)cc1 | - | . | ? | .
S=C(Nc1ccc(Oc2ccccc2)cc1)NC1CCCCC1 | - | - | ? | -
CSc1nc(NCC(C)O)c2c3c(sc2n1)CN(C)CC3 (configuration not stated) | - | - | - | -
CCN(Cc1ccccc1)c1ncnc2c1nnn2C | - | . | - | .
CCN1C(=O)c2ccccc2S(=O)c2ccc(C(=O)N3CCN(c4ccccc4OC)CC3)cc21 (configuration not stated) | - | . | - | -
O=C(Nc1ccccc1)Nc1ncc(C(F)(F)F)cc1Cl | - | - | - | -
CCOC(=O)C1=C(C)N=c2s/c(=C\c3cccc(OCC(=O)O)c3)c(=O)n2C1c1ccccc1OC (configuration not stated) | - | - | - | -
C=CCNCCCOc1ccc(Cl)cc1Br | - | -67.1 | - | -
CCc1nn(C(C)C(=O)NCCN2CCN(c3cccc(C)c3C)CC2)c(=O)c2cc3occc3n12 (configuration not stated) | - | -59 | ? | -
O=C(/C=C/c1ccncc1)c1ccc(NC(=O)c2ccccc2F)cc1 | - | -66.5 | ? | -
COc1ccc(OCCN2CCC(C(=O)NC(c3ccc(F)cc3)c3ccc4ccccc4n3)CC2)cc1 (configuration not stated) | - | -70 | ? | -
OCC1(CC2CCCCO2)CCN(Cc2nc3ccccc3[nH]2)CC1 (configuration not stated) | - | - | - | -
O=C(NCc1ccc2c(c1)OCO2)c1ccc(Br)cc1 | 47.0 | - | - | -
CC(C)OC(=O)c1ccc(NC(=O)c2cccc(-n3cnnn3)c2)cc1 | - | - | 7.1µM | -
SMILES | DRD3 agonist | D3 antag | GLP1R inv ag | GLP-1R agonist
CCC1Oc2ccc(C)cc2N(CC(=O)NCCCN2CCCC2)C1=O (configuration not stated) | - | -67.9 | - | -
COc1ccc(/C=C/C(=O)NC(=S)Nc2ccc(S(=O)(=O)Nc3cc(OC)ncn3)cc2)cc1 | - | - | - | -
O=C(C1CCCN(Cc2ccccc2)C1)N1CCc2ccccc2C1 (configuration not stated) | - | -88.7 | - | -
FC(F)(F)c1cnc(NNC(=S)Nc2ccccc2Cl)c(Cl)c1 | - | -75 | 5µM | -
Cc1cc(C)c(C)c(S(=O)(=O)N2CCN(C(=O)c3ccccn3)CC2)c1C | - | - | - | -
CCOc1ccccc1C(=O)Nc1cc(-c2nc3cccnc3s2)ccc1C | - | . | - | .
CC(C)(C)NNC(=S)Nc1cccc(C(F)(F)F)c1 | - | - | ? | -
Cc1ccc(CN(C)C(=O)CN2C(=O)NC3(CCCc4ccccc43)C2=O)c(C)c1 (configuration not stated) | - | - | 3.16µM | -
CC1CCCCN1C(=O)CSc1n[nH]c(-c2ccccc2Cl)n1 (configuration not stated) | - | . | - | .
COCCCNCCC(CCC(C)C)c1ccc2c(c1)OCO2 (configuration not stated) | - | ? | ? | -
CCCCn1c(SCC(=O)c2ccc(O)c(O)c2)nc2ccsc2c1=O | - | - | - | -
